# From PubChem BioAssay (EPA / NIEHS)
# Several values for one entry are separate records, joined by “and”; a condition that tells them apart may be missing. Equal entries are not always repeated. Some structures have more than one record in an assay (separate samples or runs), and their calls can disagree. Activity calls are given as the source filed them. The calls were made as follows: active = hit-call score of the fitted dose curve at least 0.9, where 1 is the maximum; inactive = score below 0.9.
# Legend:
# [1] = APR_HepG2_P-H2AX_72hr: Apredica 72-hour HepG2 Assay for H2AX Phosphorylation (AID 2282916); settings: imaging, actives raise or lower the signal;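 also: phospho-histone H2A.x immunostain intensity per cell marking DNA damage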
# Summary of the method: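 HepG2; cpd 0.39–200 uM ×10 conc, duplicates; 0.5% DMSO; 72 hr. Fix 3.7% formaldehyde 30 min RT, 0.5% Triton X-100 10 min. Anti-phospho-H2A.x 1:200 + Hoechst 2 ug/mL, 60 min RT; ArrayScan imaging.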
# [2] = APR_HepG2_MitoMembPot_72hr: Apredica 72-hour HepG2 Assay for Mitochondrial Membrane Potential (AID 2282917); settings: imaging, actives raise or lower the signal
# Summary of the method: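 HepG2 cells exposed 72 h to compounds at 0.39–200 uM (0.5% v/v DMSO, duplicates); MitoTracker Red CMXRos 250 nM loaded 30 min before 3.7% formaldehyde fixation, imaged by HCS fluorescence. Bidirectional fit versus DMSO.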
# [3] = APR_HepG2_MitoticArrest_72hr: Apredica 72-hour HepG2 Assay for Mitotic Arrest (AID 2282918); settings: high-content imaging, actives raise or lower the signal
# Summary of the method: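 HepG2 cells were exposed for 72 hr to compound at 0.39–200 uM (10 concentrations, duplicate) in 0.5% v/v DMSO, fixed in 3.7% formaldehyde, immunostained for phospho-histone H3 with Hoechst 33342 and imaged by high-content fluorescence; bidirectional fits versus DMSO.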
# [4] = APR_HepG2_MicrotubuleCSK_72hr: Apredica 72-hour HepG2 Assay for Microtubule CSK Stabilty (AID 2282919); settings: HepG2 microtubule cytoskeleton, high-content imaging, actives raise or lower the signal
# Summary of the method: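 HepG2 human liver cells were dosed for 72 h at ten concentrations from 0.39 to 200 uM in duplicate (0.5% v/v DMSO final). Fixed, permeabilized cells were immunostained for alpha-tubulin (Cy5) with a Hoechst counterstain and imaged at 20x.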
# [5] = APR_HepG2_P-H2AX_24hr: Apredica 24-hour HepG2 Assay for H2AX Phosphorylation (AID 2282920); settings: high-content imaging, actives raise or lower the signal
# Summary of the method: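 HepG2 human liver cells were exposed for 24 hr to compounds at 0.39–200 uM in duplicate, with 0.5% v/v DMSO final. Fixed cells were immunostained for phospho-histone H2A.x plus Hoechst 33342, imaged by HCS fluorescence, and fitted bidirectionally against DMSO.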
# [6] = APR_HepG2_StressKinase_72hr: Apredica 72-hour HepG2 Assay for Stress Kinase (AID 2282921); settings: HepG2 stress kinase (phospho-c-Jun) imaging, actives raise or lower the signal
# Summary of the method: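 Dose 0.39–200 uM (10 pts, duplicate), 0.5% DMSO; 72 h; fix 3.7% formaldehyde 30 min RT; Triton permeabilize; anti-phospho-c-Jun/Cy3 + Hoechst 60 min RT; image 20x; fit gain/loss vs DMSO.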
# [7] = APR_HepG2_StressKinase_24hr: Apredica 24-hour HepG2 Assay for Stress Kinase (AID 2282922); settings: HepG2 stress kinase (phospho-c-Jun) imaging, actives raise or lower the signal
# Summary of the method: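 HepG2 cells exposed 24 hr to compound at 0.39–200 uM (10 concentrations, duplicate), 0.5% v/v DMSO final. Fixed in 3.7% formaldehyde, permeabilized with Triton X-100, immunolabeled for phospho-c-Jun with Hoechst 33342; HCS fluorescence imaging, bidirectional fit versus DMSO.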
# [8] = APR_HepG2_p53Act_72hr: Apredica 72-hour HepG2 Assay for p53 Activation (AID 2282923); settings: high-content imaging, actives raise or lower the signal;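 also: average cellular p53 protein immunofluorescence intensity in HepG2 cells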
# Summary of the method: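 10-pt conc. 0.39–200 uM, duplicate, 0.5% DMSO; 72 hr exposure; 3.7% formaldehyde fix, 0.5% Triton perm; sheep anti-p53/Cy5 + Hoechst; ArrayScan 20x, 6 images/well; gain/loss fit vs DMSO.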
# [9] = APR_HepG2_MitoMass_72hr: Apredica 72-hour HepG2 Assay for Mitochondrial Mass (AID 2282924); settings: high-content imaging, actives raise or lower the signal;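 also: MitoTracker Red CMXRos stain intensity per cell imaged as mitochondrial mass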
# Summary of the method: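 HepG2 cells were exposed for 72 hr to compounds at 0.39–200 uM (ten concentrations, duplicate, 0.5% v/v DMSO final). Live cells were stained with 250 nM MitoTracker Red CMXRos for 30 min, then fixed in 3.7% formaldehyde and imaged by HCS fluorescence.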
# [10] = APR_HepG2_NuclearSize_72hr: Apredica 72-hour HepG2 Assay for Nuclear Size (AID 2282925); settings: high-content imaging, actives raise or lower the signal
# Summary of the method: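 HepG2 cells were exposed to compounds at ten concentrations from 0.39 to 200 uM (duplicate, 0.5% DMSO final) for 72 hr. After fixation in 3.7% formaldehyde, nuclei were stained with Hoechst 33342 (2 ug/mL) and imaged at 20x.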
# [11] = ATG_CRE_CIS: Attagene CIS-FACTORIAL HepG2 Assay for human cAMP Responsive Element (CRE) binding protein 3 (AID 2282926); settings: HepG2 CRE cis-reporter, Attagene multiplexed mRNA; actives raise or lower the signal
# Summary of the method: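 HepG2 cells transiently transfected with a multiplexed reporter library (CRE-driven unit among them) were dosed for 24 h. Reporter mRNA was quantified by RT-PCR, fluorescent labelling, HpaI digestion and capillary electrophoresis, with bidirectional fitting against DMSO baseline.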
# [12] = target: CCAAT/enhancer-binding protein beta (Homo sapiens) (UniProt P17676); test: ATG_C_EBP_CIS: Attagene CIS-FACTORIAL HepG2 Assay for human CCAAT/Enhancer Binding Protein (C/EBP) beta (AID 2282927); settings: HepG2 Attagene cis-factorial transcription factor reporter; actives raise or lower the signal
# CCAAT/enhancer-binding protein beta (Homo sapiens), sequence (P17676 whole entry, looked up): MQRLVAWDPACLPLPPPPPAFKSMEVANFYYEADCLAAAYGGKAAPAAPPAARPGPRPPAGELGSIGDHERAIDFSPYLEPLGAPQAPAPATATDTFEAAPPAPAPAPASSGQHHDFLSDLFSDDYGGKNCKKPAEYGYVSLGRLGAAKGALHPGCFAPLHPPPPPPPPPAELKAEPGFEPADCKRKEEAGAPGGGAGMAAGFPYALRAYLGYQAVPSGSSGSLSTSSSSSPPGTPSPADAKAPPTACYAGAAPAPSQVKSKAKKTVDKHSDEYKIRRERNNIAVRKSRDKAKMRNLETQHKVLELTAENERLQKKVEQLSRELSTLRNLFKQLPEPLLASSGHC
# Summary of the method: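 Following a 24 h incubation with test chemical, transfected HepG2 cells yielded RNA whose reporter transcripts were quantified by RT-PCR and fluorescent capillary electrophoresis, with DMSO serving as baseline for bidirectional fitting.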
# [13] = ATG_CMV_CIS: Attagene CIS-FACTORIAL HepG2 Assay for human CMV (Internal Marker) (AID 2282928); settings: HepG2 CMV promoter reporter, transcription factor profiling; actives raise or lower the signal;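 also: endpoint acts as a background internal control marker rather than a target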
# Summary of the method: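 Cell system: HepG2, transiently transfected multiple reporter units under cis promoters. Exposure: 24 h. Detection: RT-PCR, FAM labeling, HpaI digestion, capillary electrophoresis. Analysis: bidirectional, DMSO baseline.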
# [14] = ATG_DR4_LXR_CIS: Attagene CIS-FACTORIAL HepG2 Assay for human Liver X Receptor (LXR), DR4 submotif (AID 2282929); settings: HepG2 Attagene DR4 cis-reporter, mRNA transcription; actives raise or lower the signal
# Summary of the method: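 Readout: reporter transcript fluorescence after RT-PCR and capillary electrophoresis, fitted bidirectionally against DMSO controls. Human HepG2 liver cells carried transiently transfected multiplexed reporter constructs; endogenous transcription factor activity measured 24 h post-dosing.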
# [15] = ATG_AP_1_CIS: Attagene CIS-FACTORIAL HepG2 Assay for human Activator Protein 1 (AP-1) (AID 2282931); settings: HepG2 Attagene cis-factorial AP-1 reporter mRNA; actives raise or lower the signal
# Summary of the method: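 Reporter transcripts were measured 24 h after dosing by RT-PCR and capillary electrophoresis of fluorescent fragments. Cells: HepG2 carrying transfected cis-regulated reporter constructs reading endogenous factor activity. Gain or loss fitted against DMSO.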
# [16] = ATG_AP_2_CIS: Attagene CIS-FACTORIAL HepG2 Assay for human Activator Protein 2 (AP-2) (AID 2282932); settings: HepG2 AP-2 cis-reporter, Attagene transcription factor profiling; actives raise or lower the signal
# Summary of the method: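 Bidirectional curve fitting against DMSO was applied to reporter mRNA signals from HepG2 cells 24 h after dosing. Cis-promoter reporter units, transiently transfected, were read by RT-PCR plus capillary electrophoresis.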
# [17] = ATG_BRE_CIS: Attagene CIS-FACTORIAL HepG2 Assay for human Bone Morphogenetic Protein (BMP) Response Element (BRE) (AID 2282933); settings: HepG2 BMP response element reporter, Attagene transcription factor profiling; actives raise or lower the signal
# Summary of the method: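 Endogenous transcription factor activity read in transiently transfected HepG2 cells after 24 h chemical exposure. Bidirectional curve fitting against DMSO; readout is reporter transcript level by RT-PCR with capillary electrophoresis of labelled products.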
# [18] = target: Retinoic acid receptor alpha (Homo sapiens) (UniProt P10276); test: ATG_DR5_RAR_CIS: Attagene CIS-FACTORIAL HepG2 Assay for human Retinoic Acid Receptor Alpha (RARE), DR5 submotif (AID 2282934); settings: HepG2 Attagene cis-factorial RARE DR5 reporter, mRNA; actives raise or lower the signal;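 as to AC50: reporter responds to endogenous RAR alpha beta and gamma in HepG2 not RARA alone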
# Retinoic acid receptor alpha (Homo sapiens), sequence (P10276 whole entry, looked up): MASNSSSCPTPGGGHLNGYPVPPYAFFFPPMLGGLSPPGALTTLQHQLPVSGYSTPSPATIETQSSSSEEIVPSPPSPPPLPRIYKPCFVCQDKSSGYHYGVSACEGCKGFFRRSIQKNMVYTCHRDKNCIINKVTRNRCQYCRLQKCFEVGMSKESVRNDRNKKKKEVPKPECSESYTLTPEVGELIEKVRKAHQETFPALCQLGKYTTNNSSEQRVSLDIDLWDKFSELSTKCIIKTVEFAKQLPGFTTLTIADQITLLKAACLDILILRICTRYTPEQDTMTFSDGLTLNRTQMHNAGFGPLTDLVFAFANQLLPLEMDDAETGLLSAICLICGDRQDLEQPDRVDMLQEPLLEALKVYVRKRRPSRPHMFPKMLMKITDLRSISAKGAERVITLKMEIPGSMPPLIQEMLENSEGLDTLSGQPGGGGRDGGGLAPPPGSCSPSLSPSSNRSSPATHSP
# Summary of the method: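 Endpoint fitted in both directions relative to DMSO as negative control. It reflects DR5 cis-element reporter mRNA induction in transiently transfected HepG2 cells, measured 24 h after dosing through RT-PCR and fluorescent capillary electrophoresis.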
# [19] = target: Transcription factor E2F1 (Homo sapiens) (UniProt Q01094); test: ATG_E2F_CIS: Attagene CIS-FACTORIAL HepG2 Assay for human E2F Transcription Factor 1 (AID 2282935); settings: HepG2 Attagene cis-reporter, E2F reporter RNA transcripts; actives raise or lower the signal
# Transcription factor E2F1 (Homo sapiens), sequence (Q01094 whole entry, looked up): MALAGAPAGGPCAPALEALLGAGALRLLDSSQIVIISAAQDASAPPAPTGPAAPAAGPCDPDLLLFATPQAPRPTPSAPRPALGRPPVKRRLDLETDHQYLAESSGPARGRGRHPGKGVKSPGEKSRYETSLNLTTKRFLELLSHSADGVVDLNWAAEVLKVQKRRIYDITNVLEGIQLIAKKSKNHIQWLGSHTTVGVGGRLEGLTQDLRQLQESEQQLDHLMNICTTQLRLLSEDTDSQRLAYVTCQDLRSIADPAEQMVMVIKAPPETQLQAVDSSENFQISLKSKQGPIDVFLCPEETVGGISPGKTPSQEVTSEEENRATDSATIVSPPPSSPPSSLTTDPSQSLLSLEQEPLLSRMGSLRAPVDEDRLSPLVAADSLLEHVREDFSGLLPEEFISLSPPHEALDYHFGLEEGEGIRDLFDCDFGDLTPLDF
# Summary of the method: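 Multiplexed cis-reporter assay: HepG2, transient transfection, 24 h dosing, mRNA quantitation by labeled RT-PCR and CE.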
# [20] = target: Aryl hydrocarbon receptor (Homo sapiens) (UniProt P35869); test: ATG_Ahr_CIS: Attagene CIS-FACTORIAL HepG2 Assay for human Aryl Hydrocarbon Receptor (Ahr) (AID 2282930); settings: HepG2 AhR cis-factorial reporter transcription; actives raise or lower the signal
# Aryl hydrocarbon receptor (Homo sapiens), sequence (P35869 whole entry, looked up): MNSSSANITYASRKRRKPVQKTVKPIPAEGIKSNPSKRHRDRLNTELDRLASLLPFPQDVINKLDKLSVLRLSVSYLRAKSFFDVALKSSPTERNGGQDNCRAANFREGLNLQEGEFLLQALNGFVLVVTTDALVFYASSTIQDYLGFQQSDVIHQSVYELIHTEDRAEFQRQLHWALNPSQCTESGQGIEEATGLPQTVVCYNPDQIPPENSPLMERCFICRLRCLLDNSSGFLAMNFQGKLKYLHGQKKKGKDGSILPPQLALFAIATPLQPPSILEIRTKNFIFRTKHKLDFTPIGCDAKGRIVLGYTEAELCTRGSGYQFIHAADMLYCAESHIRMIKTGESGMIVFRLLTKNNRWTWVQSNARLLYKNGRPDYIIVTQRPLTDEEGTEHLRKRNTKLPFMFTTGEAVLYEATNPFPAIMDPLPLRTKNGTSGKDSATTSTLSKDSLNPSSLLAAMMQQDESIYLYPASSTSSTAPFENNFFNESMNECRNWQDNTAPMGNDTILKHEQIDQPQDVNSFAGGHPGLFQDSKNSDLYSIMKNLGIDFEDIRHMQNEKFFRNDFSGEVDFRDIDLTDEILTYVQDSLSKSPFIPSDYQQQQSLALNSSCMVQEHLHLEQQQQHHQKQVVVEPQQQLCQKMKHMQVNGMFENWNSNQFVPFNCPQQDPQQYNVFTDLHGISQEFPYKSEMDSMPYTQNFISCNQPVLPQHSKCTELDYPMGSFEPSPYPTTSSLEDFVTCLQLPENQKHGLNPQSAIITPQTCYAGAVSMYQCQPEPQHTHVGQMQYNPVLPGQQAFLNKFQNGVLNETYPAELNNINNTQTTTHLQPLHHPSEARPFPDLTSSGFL
# Summary of the method: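 Values derive from bidirectional fitting against DMSO negative control. Underlying signal: cis-element reporter mRNA in transiently transfected HepG2, harvested 24 h post-dose and measured by RT-PCR plus capillary electrophoresis.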
smiles,measurement,setting,value
CCCN(CCOc1c(Cl)cc(Cl)cc1Cl)C(=O)n1ccnc1,outcome,[1],inactive
same,outcome,[2],inactive
same,outcome,[3],inactive
same,AC50,[4],165 µM (active)
same,outcome,[5],inactive
same,outcome,[6],inactive
same,outcome,[7],inactive
same,outcome,[8],inactive
same,outcome,[9],inactive
same,outcome,[10],inactive
same,outcome,[11],inactive
same,outcome,[12],inactive
same,AC50,[13],11.1 µM (active)
same,outcome,[13],inactive
same,outcome,[14],inactive
same,AC50,[15],14 µM (active)
same,outcome,[15],inactive
same,outcome,[16],inactive
same,AC50,[17],15.1 µM (active)
same,outcome,[17],inactive
same,AC50,[18],3.01 µM (active)
same,outcome,[18],inactive
same,outcome,[19],inactive
O=C(O)C(F)(F)C(F)(F)C(F)(F)C(F)(F)C(F)(F)C(F)(F)C(F)(F)F,outcome,[1],inactive
same,AC50,[2],116 µM (active) and 111 µM (active)
same,outcome,[3],inactive
same,outcome,[4],inactive
same,outcome,[5],inactive
same,outcome,[6],inactive
same,outcome,[7],inactive
same,outcome,[8],inactive
same,outcome,[9],inactive
same,outcome,[10],inactive
same,outcome,[11],inactive
same,outcome,[12],inactive
same,outcome,[13],inactive
same,AC50,[14],11.5 µM (active)
same,outcome,[14],inactive
same,outcome,[20],inactive
same,AC50,[15],150 µM (active)
same,outcome,[15],inactive
same,outcome,[16],inactive
same,outcome,[19],inactive
CC[C@H](C)[C@H]1O[C@]2(C=C[C@@H]1C)C[C@@H]1C[C@@H](C/C=C(\C)[C@@H](O[C@H]3C[C@H](OC)[C@@H](O[C@H]4C[C@H](OC)[C@@H](O)[C@H](C)O4)[C@H](C)O3)[C@@H](C)/C=C/C=C3\CO[C@@H]4[C@H](O)C(C)=C[C@@H](C(=O)O1)[C@]34O)O2 (tested in a mixture with another compound),outcome,[1],inactive
same,outcome,[2],inactive
same,outcome,[3],inactive
same,outcome,[4],inactive
same,outcome,[5],inactive
same,outcome,[6],inactive
same,outcome,[7],inactive
same,outcome,[8],inactive
same,outcome,[9],inactive
same,outcome,[10],inactive
same,outcome,[11],inactive
same,outcome,[12],inactive
same,outcome,[13],inactive
same,AC50,[14],1.75 µM (active)
same,outcome,[20],inactive
same,outcome,[15],inactive
same,outcome,[16],inactive
same,outcome,[17],inactive
same,outcome,[18],inactive
same,outcome,[19],inactive
COP(=S)(OC)Oc1ccc([N+](=O)[O-])cc1,outcome,[1],inactive
same,outcome,[2],inactive
same,outcome,[3],inactive
same,outcome,[4],inactive
same,outcome,[5],inactive
same,outcome,[6],inactive
same,outcome,[7],inactive
same,outcome,[8],inactive
same,outcome,[9],inactive
same,outcome,[10],inactive
same,outcome,[11],inactive
same,outcome,[12],inactive
same,outcome,[13],inactive
same,outcome,[14],inactive
same,outcome,[20],inactive
same,outcome,[15],inactive
same,outcome,[16],inactive
same,outcome,[18],inactive
same,outcome,[19],inactive
